# Molecular target: AgAbp1
# Experiment: SPOT peptide array binding signal intensity (averaged, normalized) (arbitrary units (background-subtracted, floor 0; scale differs between SH3 domains)); higher = stronger binding of the SH3 domain to the peptide
# Method in brief: (§1)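 Binding signal refers to normalized, background-subtracted spot intensity averaged over replicates, expressed in arbitrary units that differ between domains. GST-fused SH3 domains from four yeast species were incubated at 10 μg/ml overnight at 4°C on cellulose membranes of synthetic 15-mer peptides with cysteines replaced by serines. Bound protein was detected with anti-GST antibody, an HRP anti-mouse secondary and luminol, and quantified with Genespotter.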
row,Binder,SPOT peptide array binding signal intensity
1,EVTPKVPERPSRRKT,377

# Molecular target: AgBbc1
# Experiment: as above
# Method in brief: as §1
row,Binder,SPOT peptide array binding signal intensity
1,EVTPKVPERPSRRKT,2180

# Molecular target: AgBem1-D1
# Experiment: as above
# Method in brief: as §1
row,Binder,SPOT peptide array binding signal intensity
1,EVTPKVPERPSRRKT,13

# Molecular target: AgBzz1-D1
# Experiment: as above
# Method in brief: as §1
row,Binder,SPOT peptide array binding signal intensity
1,EVTPKVPERPSRRKT,819

# Molecular target: AgBzz1-D2
# Experiment: as above
# Method in brief: as §1
row,Binder,SPOT peptide array binding signal intensity
1,EVTPKVPERPSRRKT,136

# Molecular target: AgCyk3
# Experiment: as above
# Method in brief: as §1
row,Binder,SPOT peptide array binding signal intensity
1,EVTPKVPERPSRRKT,1

# Molecular target: AgFus1
# Experiment: as above
# Method in brief: as §1
row,Binder,SPOT peptide array binding signal intensity
1,EVTPKVPERPSRRKT,4.5

# Molecular target: AgHof1
# Experiment: as above
# Method in brief: as §1
row,Binder,SPOT peptide array binding signal intensity
1,EVTPKVPERPSRRKT,21.8

# Molecular target: AgHse1
# Experiment: as above
# Method in brief: as §1
row,Binder,SPOT peptide array binding signal intensity
1,EVTPKVPERPSRRKT,47

# Molecular target: AgLsb1
# Experiment: as above
# Method in brief: as §1
row,Binder,SPOT peptide array binding signal intensity
1,EVTPKVPERPSRRKT,39.9

# Molecular target: AgLsb4
# Experiment: as above
# Method in brief: as §1
row,Binder,SPOT peptide array binding signal intensity
1,EVTPKVPERPSRRKT,2480

# Molecular target: AgMyo5
# Experiment: as above
# Method in brief: as §1
row,Binder,SPOT peptide array binding signal intensity
1,EVTPKVPERPSRRKT,1.25

# Molecular target: AgNbp2
# Experiment: as above
# Method in brief: as §1
row,Binder,SPOT peptide array binding signal intensity
1,EVTPKVPERPSRRKT,44.5

# Molecular target: AgRvs167
# Experiment: as above
# Method in brief: as §1
row,Binder,SPOT peptide array binding signal intensity
1,EVTPKVPERPSRRKT,11.3

# Molecular target: AgSho1
# Experiment: as above
# Method in brief: as §1
row,Binder,SPOT peptide array binding signal intensity
1,EVTPKVPERPSRRKT,8.25

# Molecular target: AgSla1-D1-D2
# Experiment: as above
# Method in brief: as §1
row,Binder,SPOT peptide array binding signal intensity
1,EVTPKVPERPSRRKT,≤ 0

# Molecular target: AgSla1-D3
# Experiment: as above
# Method in brief: as §1
row,Binder,SPOT peptide array binding signal intensity
1,EVTPKVPERPSRRKT,7.75

# Molecular target: CaAbp1-D1
# Experiment: as above
# Method in brief: as §1
row,Binder,SPOT peptide array binding signal intensity
1,EVTPKVPERPSRRKT,324

# Molecular target: CaAbp1-D2
# Experiment: as above
# Method in brief: as §1
row,Binder,SPOT peptide array binding signal intensity
1,EVTPKVPERPSRRKT,620

# Molecular target: CaBbc1
# Experiment: as above
# Method in brief: as §1
row,Binder,SPOT peptide array binding signal intensity
1,EVTPKVPERPSRRKT,2760

# Molecular target: CaBem1-D1
# Experiment: as above
# Method in brief: as §1
row,Binder,SPOT peptide array binding signal intensity
1,EVTPKVPERPSRRKT,24

# Molecular target: CaBzz1-D1
# Experiment: as above
# Method in brief: as §1
row,Binder,SPOT peptide array binding signal intensity
1,EVTPKVPERPSRRKT,1370

# Molecular target: CaBzz1-D2
# Experiment: as above
# Method in brief: as §1
row,Binder,SPOT peptide array binding signal intensity
1,EVTPKVPERPSRRKT,406

# Molecular target: CaCyk3
# Experiment: as above
# Method in brief: as §1
row,Binder,SPOT peptide array binding signal intensity
1,EVTPKVPERPSRRKT,420

# Molecular target: CaFus1
# Experiment: as above
# Method in brief: as §1
row,Binder,SPOT peptide array binding signal intensity
1,EVTPKVPERPSRRKT,≤ 0

# Molecular target: CaHof1
# Experiment: as above
# Method in brief: as §1
row,Binder,SPOT peptide array binding signal intensity
1,EVTPKVPERPSRRKT,4.88

# Molecular target: CaHse1
# Experiment: as above
# Method in brief: as §1
row,Binder,SPOT peptide array binding signal intensity
1,EVTPKVPERPSRRKT,316

# Molecular target: CaLsb1
# Experiment: as above
# Method in brief: as §1
row,Binder,SPOT peptide array binding signal intensity
1,EVTPKVPERPSRRKT,≤ 0

# Molecular target: CaLsb4
# Experiment: as above
# Method in brief: as §1
row,Binder,SPOT peptide array binding signal intensity
1,EVTPKVPERPSRRKT,6660

# Molecular target: CaMyo5
# Experiment: as above
# Method in brief: as §1
row,Binder,SPOT peptide array binding signal intensity
1,EVTPKVPERPSRRKT,≤ 0

# Molecular target: CaNbp2
# Experiment: as above
# Method in brief: as §1
row,Binder,SPOT peptide array binding signal intensity
1,EVTPKVPERPSRRKT,80.8

# Molecular target: CaRvs167
# Experiment: as above
# Method in brief: as §1
row,Binder,SPOT peptide array binding signal intensity
1,EVTPKVPERPSRRKT,177

# Molecular target: CaRvs167-3
# Experiment: as above
# Method in brief: as §1
row,Binder,SPOT peptide array binding signal intensity
1,EVTPKVPERPSRRKT,2

# Molecular target: CaSho1
# Experiment: as above
# Method in brief: as §1
row,Binder,SPOT peptide array binding signal intensity
1,EVTPKVPERPSRRKT,≤ 0

# Molecular target: CaSla1-D1-D2
# Experiment: as above
# Method in brief: as §1
row,Binder,SPOT peptide array binding signal intensity
1,EVTPKVPERPSRRKT,786

# Molecular target: CaSla1-D3
# Experiment: as above
# Method in brief: as §1
row,Binder,SPOT peptide array binding signal intensity
1,EVTPKVPERPSRRKT,0.5

# Molecular target: ScAbp1
# Experiment: as above
# Method in brief: as §1
row,Binder,SPOT peptide array binding signal intensity
1,EVTPKVPERPSRRKT,141

# Reference: the supplement of paper PMC4466140
